Assay outcomes: PubChem BioAssay, National Center for Advancing Translational Sciences (NCATS)
Gal4-VP16 FLuc = Gal4-VP16 reporter inhibition counter-screen; 310,000 tested, 3.5% active; Potency, µM (doses to about 53.6 µM), hits mostly inhibitors; Drosophila S2 Gal4-VP16 UAS-luciferase, luminescence, 20 h;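 further: Gal4-VP16 expression switched on by copper sulfate through the metallothionein promoter; nearly all actives have a fitted effect of over 50% in size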
ELG1 repair inh = inhibitors of ELG1-dependent DNA repair in HEK293T cells; HEK293T ELG1-luciferase reporter, luminescence, 16 h; DNA damage induced by 5-fluorouridine; Potency, µM (series often up to 46.1 µM), most hits filed as inhibitors; 330,000 tested, 2.3% active; AID 504467; further: nearly all actives have a fitted effect of over 55% in size
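Step one: seed 2,000 cells per well. Step two: pin-transfer compound or DMSO alongside 5-fluorouridine. Step three: incubate 16 hr, 37 °C, 5% CO2. Step four: add ONE-Glo, wait 30 min, read luminescence.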
FBPA coupling cs = coupling enzyme interference in Giardia aldolase counter-screen | coupling enzyme system counterscreen, AmpLite Red fluorescence | activity change, negative = inhibition, % at 58.2 µM, hits read low | 290,000 tested, 0.67% active; in the data active means activity change below about -30%
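Counterscreen of the coupled detection system alone, without aldolase: glyceraldehyde-3-phosphate coupling enzymes plus AmpLite Red readout. Compounds at 57.5 uM final, 10 min RT preincubation, 20 min RT reaction, fluorescence 525/598 nm.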
RORg inh = blocks mouse ROR gamma transcriptional activity | Drosophila S2 Gal4-RORgamma UAS-luciferase reporter, 20 h | P51450 | Potency, µM (highest dose often 53.6 µM), hits mostly inhibitors | 310,000 tested, 5.4% active; further: nearly all actives have a fitted effect of over 60% in size
Target sequence (P51450 whole entry, looked up, the tested form may be a part): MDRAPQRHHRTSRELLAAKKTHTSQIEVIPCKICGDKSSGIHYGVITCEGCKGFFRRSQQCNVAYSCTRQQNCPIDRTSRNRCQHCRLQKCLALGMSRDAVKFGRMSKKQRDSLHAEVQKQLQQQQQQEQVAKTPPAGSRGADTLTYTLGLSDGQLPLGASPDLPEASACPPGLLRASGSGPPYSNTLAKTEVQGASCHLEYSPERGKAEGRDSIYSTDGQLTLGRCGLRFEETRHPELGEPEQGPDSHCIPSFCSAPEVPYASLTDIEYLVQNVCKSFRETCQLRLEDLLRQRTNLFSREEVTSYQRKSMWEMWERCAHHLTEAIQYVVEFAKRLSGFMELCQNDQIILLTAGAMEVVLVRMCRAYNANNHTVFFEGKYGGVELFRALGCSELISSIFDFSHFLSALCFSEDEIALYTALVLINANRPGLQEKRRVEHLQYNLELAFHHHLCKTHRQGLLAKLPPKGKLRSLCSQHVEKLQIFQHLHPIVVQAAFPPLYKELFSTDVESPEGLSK
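A Gal4/UAS one-hybrid system in insect cells: metallothionein-promoter Gal4–ROR gamma fusion plus Photinus luciferase reporter. Copper sulfate 700 uM final, 20 hr ambient incubation, luminescent detection after 10 min with reagent.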
TSHR antag = antagonists of human thyroid stimulating hormone receptor. 330,000 tested, 0.2% active. AID 504810. P16473. activity change, negative = inhibition, % at 11.5 µM. TSHR-expressing cells, TSH-stimulated cAMP HTRF, 2 h; stronger effect = lower value;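 active means activity change below a set negative limit, meaning inhibition stronger than a set level, cut at about -70% in these data; inconclusive means activity change between two set negative limits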
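TSHR-expressing cells, 200/well, pre-treated with compound, then stimulated with EC80 TSH (4nM final) for 2 hours at 37 deg C. cAMP measured by competitive HTRF: anti-cAMP cryptate antibody in lysis buffer plus cAMP-d2, read after 30 minutes at room temperature.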
Each line names hits and unclear results; the compound was inactive in the other large screens. Compounds with a hit are over-represented: about 8% of the library has one in this group of screens. Unless noted, the call rests on the fitted dose curve; in most records, active means well fitted curve in the direction sought with a large enough effect; inconclusive means small, poorly fitted or top-dose-only effect, or another doubt; inactive means no such curve, though single readings can be large; an effect the other way counts as inactive or inconclusive.

C=CCc1cc(OC)c(O)c(C(=O)NCCO)c1	none (no result: ELG1 repair inh, FBPA coupling cs, TSHR antag)
CCCCn1c(N)c(C(=S)NC(=O)CC(C)(C)C)c(=O)n(C)c1=O	Gal4-VP16 FLuc 0.71µM, RORg inh 1.3µM
Cc1nc2cc(-c3cccc(F)c3)nn2c(N2CCN(C(=O)c3ccco3)CC2)c1C	ELG1 repair inh 16.4µM
COc1cc(OC)c(C(=O)CCCCN2CCC3(CC2)NC(=O)NC3=O)cc1NS(=O)(=O)c1ccc(C(F)(F)F)cc1	none (no result: ELG1 repair inh, TSHR antag)
N=C1/C(=C/c2cccn2CCOc2ccccc2)C(=O)N=C2SC=C(c3ccccc3)N12	ELG1 repair inh 18µM
CC(=O)Nc1ccc2c(c1)N(C(C)=O)c1ccccc1CC2	ELG1 repair inh 20.6µM
CCCOc1ccc(NC(=O)c2c(-c3ccccc3)noc2C)cc1	none
C[C@@](Cc1ccccc1)(NC(=O)CN)c1ccccc1	none (no result: ELG1 repair inh, TSHR antag)
Nn1c(SCC(=O)NC2CCS(=O)(=O)C2)nnc1-c1ccco1 (stereo not drawn)	none (no result: Gal4-VP16 FLuc, FBPA coupling cs, RORg inh)
Nc1ccccc1C(=O)NNC(=O)C(=O)/C=C(\O)c1ccccc1	Gal4-VP16 FLuc inconclusive, ELG1 repair inh inconclusive, RORg inh 11µM
COc1cccc(CN2CC(C(=O)NCCSc3nnnn3C)CCC2=O)c1 (stereo not drawn)	none (no result: FBPA coupling cs)
O=C(N/N=C1/CCSC1)c1cccc([N+](=O)[O-])c1	Gal4-VP16 FLuc 20µM, RORg inh inconclusive
O=C(Nc1ccc(COc2ccccc2)cc1)Nc1cccc(C(=O)O)c1	ELG1 repair inh inconclusive
CC1CCN(C(=S)c2cn(Cc3ccc(F)cc3)c3ccccc23)CC1	Gal4-VP16 FLuc 11µM, RORg inh 5µM
CC(C)(C)c1ccc(OCc2ccc(C(=O)N/N=C/c3ccc(O)c(O)c3)cc2)cc1	Gal4-VP16 FLuc 16µM, RORg inh inconclusive
COc1ccc(CNC(=S)Nc2cccc(F)c2)cc1	Gal4-VP16 FLuc 6.31µM, RORg inh 10µM
CCCCNC(=O)CC1Nc2ccccc2NC1=O (stereo not drawn)	none
Cc1ccccc1CS(=O)(=O)c1nnc([C@H](Cc2ccccc2)NC(=O)OC(C)(C)C)o1	Gal4-VP16 FLuc 3.2µM, ELG1 repair inh inconclusive, TSHR antag inconclusive
CS(=O)(=O)c1ccc(-c2nnc(NC(=O)C3=COCCO3)o2)cc1	none (no result: Gal4-VP16 FLuc, FBPA coupling cs, RORg inh)
Cc1cc(C(=O)N/N=C\c2cc(C(C)(C)C)ccc2O)n[nH]1	Gal4-VP16 FLuc 5.6µM, RORg inh 2.2µM (no result: FBPA coupling cs)
Cc1ccc2nc(NC(=O)c3cccs3)sc2c1	ELG1 repair inh inconclusive, RORg inh inconclusive
CCOC(=O)CC(=O)CSc1nc2sc(C)cc2c(=O)n1Cc1ccco1	Gal4-VP16 FLuc 22.4µM, ELG1 repair inh inconclusive, RORg inh inconclusive (no result: TSHR antag)
CCCC(=O)Nc1cc(C(F)(F)F)ccc1N1CCOCC1	none
O=C(CN1CCC(n2nnc3cc(F)ccc32)CC1)NC1CC1	none
CCOc1cc(/C=C/c2ccc3cccc([N+](=O)[O-])c3n2)ccc1OCC(=O)N(C)C	ELG1 repair inh 16µM, RORg inh inconclusive
COc1cccc(C(=O)Oc2ccc(/C=N/Nc3ccc(C(=O)O)cc3)cc2OC)c1	Gal4-VP16 FLuc 2.2µM, ELG1 repair inh inconclusive
O=C1CN(C(=O)c2ccccc2[N+](=O)[O-])C(c2ccccc2)c2cc(Br)ccc2N1 (stereo not drawn)	Gal4-VP16 FLuc inconclusive, ELG1 repair inh 18.3µM
CN1CCN(CC(=O)n2c3c(c4ccccc42)CCCC3)CC1	FBPA coupling cs -47
Cc1ccc(NC(=O)CN2CCCC2c2cccs2)cc1S(=O)(=O)N1CCCCC1 (stereo not drawn)	ELG1 repair inh inconclusive (no result: Gal4-VP16 FLuc, FBPA coupling cs, RORg inh)
CC(C)[C@H](NC(=O)N1CCn2c1nc1ccccc12)C(=O)NCc1ccccc1Cl	none
COc1cc(C(=O)Nc2nnc(C3=COCCO3)o2)cc(OC)c1OC	Gal4-VP16 FLuc 2.82µM, RORg inh 2.51µM (no result: FBPA coupling cs)
COc1ccc(-c2nc3ccc(C(=O)NCC(OC)OC)cc3nc2-c2ccc(OC)cc2)cc1	ELG1 repair inh 16µM
O=C(COc1ccc(Oc2ccccc2)cc1)NC1CCS(=O)(=O)C1 (stereo not drawn)	ELG1 repair inh inconclusive (no result: Gal4-VP16 FLuc, FBPA coupling cs, RORg inh)
COCC(C)n1c(C)cc(C(=O)COC(=O)c2c(C)nn(-c3ccccc3)c2C)c1C (stereo not drawn)	ELG1 repair inh inconclusive
O=C(NNc1nc2c(F)cccc2s1)c1ccccc1	Gal4-VP16 FLuc inconclusive, RORg inh inconclusive
c1ccc(-c2ccccn2)nc1	none
Cc1c(Br)c(=O)oc2c(Br)c(O)ccc12	none
CN(C(=O)c1cccc(NC(=O)Cc2ccc([N+](=O)[O-])cc2)c1)C1CC1	ELG1 repair inh inconclusive (no result: Gal4-VP16 FLuc, FBPA coupling cs, RORg inh)
Cc1ccsc1/C=N/NC(=O)c1ccc2ccccc2c1	Gal4-VP16 FLuc 5.62µM, ELG1 repair inh inconclusive, RORg inh 3.16µM
O=C(Nc1nc2c(Br)cccc2s1)C1CC1	none
CCOC(=O)C1=C(C)NC(C)=C(C(=O)OCC)C1C(=O)OCC(=O)NC1CCCCC1	ELG1 repair inh 10µM (no result: Gal4-VP16 FLuc, FBPA coupling cs, RORg inh)
COc1ccc(-c2csc3nc(-c4cccnc4)nc(N4CCC(C(N)=O)CC4)c23)cc1OC	none
Cc1cccc(-n2c(-c3csc(C(C)C)c3)n[nH]c2=S)c1	Gal4-VP16 FLuc inconclusive, RORg inh 1.6µM
C/C(=C\C(=O)c1ccccc1)Nc1ccc(O)cc1	ELG1 repair inh inconclusive, FBPA coupling cs -31.4, RORg inh inconclusive
CCN(CC)S(=O)(=O)c1ccc(N/N=C/c2cc(OC)ccc2O)nc1	Gal4-VP16 FLuc 11µM, RORg inh 4.5µM
CCOc1ccc(-n2cc(-c3ccccc3)c3c(N4CCOCC4)ncnc32)cc1	ELG1 repair inh 9.2µM
O=C(N/N=C/c1cc(Br)ccc1O)C(c1ccncc1)N1CCOCC1 (stereo not drawn)	Gal4-VP16 FLuc 15.8µM, RORg inh 5.01µM
COc1ccc(C(=O)N/N=C/c2ccc(OC)c(COc3ccc(F)cc3F)c2)cc1	Gal4-VP16 FLuc inconclusive, ELG1 repair inh 9.2µM, RORg inh 13µM
CC(C)CNC(=O)[C@@H]1CSC2c3ccccc3C(=O)N21 (stereo partly drawn)	ELG1 repair inh inconclusive
CCN1CCN(C(=O)NCc2ccccc2)CC1	none
Fc1ccc(-c2n[nH]c(=S)n2CC2CCCO2)cc1 (stereo not drawn)	Gal4-VP16 FLuc inconclusive, RORg inh 11.2µM
O=C(CCc1ccccc1)NNC(=O)CCc1ccccc1	none
COc1ccc(NC(=S)Nc2cc(C)[nH]n2)cc1Cl	Gal4-VP16 FLuc inconclusive, ELG1 repair inh inconclusive, RORg inh inconclusive
CCCCn1nnc(NC(=O)c2ccc(-c3ccccc3[N+](=O)[O-])o2)n1	ELG1 repair inh inconclusive
Cc1cc(NCc2ccccc2)n2ncc(-c3ccccc3)c2n1	ELG1 repair inh inconclusive
Cn1c(NC(=O)c2cccc(Cn3cc(Cl)cn3)c2)nc2ccccc21	Gal4-VP16 FLuc 2.82µM, ELG1 repair inh inconclusive, RORg inh 1.78µM
COc1ccc(Cl)cc1NC(=O)CN1CCC(NC(=O)C2CC2)CC1	ELG1 repair inh 9.2µM
COc1ccc(CCNC(=O)c2cc(-c3cc(C)ccc3O)n[nH]2)cc1OC	ELG1 repair inh 23µM
CCNC(=S)NNC(=O)c1ccncc1	RORg inh inconclusive
